This passage reports percent response results from PubChem BioAssay AID1530 (NMMLSC, 2009).

About 1,000 (0.34%) of roughly 290,000 compounds were called active. Rule as the data show it: active = percent response above about 24% (passing the limit was not always enough); inactive = the rest. What follows is part of a selection rich in actives, with near analogues and random picks from the rest.

The test deals with MEKK2 (MAP3K2) mutant PB1 domain binding to MEK5, human. The experiment in a line: MEK5 binding signal on mutant MEKK2 PB1, primary screen, biochemical, multiplex bead flow cytometry, Alexa488-MEK5 (AID 1530). Conditions: at 10 µM, active compounds read high. (In general: In flow cytometry, cells or beads pass a laser one at a time.)
In the case of `C#CCOCCOCCOCCNc1nc(N2CCN(C(=O)[C@H](Cc3ccc(O)cc3)n3cc(C(N)CC(C)C)nn3)CC2)nc(N2CCN(C(=O)[C@H](CCC(=O)O)n3cc(C(N)[C@H](C)CC)nn3)CC2)n1` (some centres undefined), the percent response was 5% (inactive).

Turning to `CCN(CC)CCN(C(=O)c1ccc(S(=O)(=O)N2CCOCC2)cc1)c1nc2cc3c(cc2s1)OCCO3`, the percent response is 11% (inactive).

For `Cc1ccc(C)c(OCCC(=O)OCC(=O)N2CCN(c3ccccc3)CC2)c1`, the percent response is -5% (inactive).

Regarding `O=C(CCN1C(=O)c2ccccc2C1=O)NCCN1CCOCC1`, the percent response is -3% (inactive).

For `COc1ccc(S(=O)(=O)NCCc2cc3ccc(C)c(C)c3[nH]c2=O)cc1`, the percent response is 1% (inactive).

In the case of `CCN1CCN(CCNC(=O)c2ccc(/C=C3/Sc4ccccc4N(Cc4cccc(C)c4)C3=O)cc2)CC1`, the percent response was 59% (active).

In the case of `COc1ccc(C2NC(=O)C(=O)/C2=C(\O)c2ccc(Cl)cc2)cc1OC` (centres undefined), the percent response is 5% (inactive).

With `OCCNc1nc(Nc2ccc(Cl)c(Cl)c2)nc2ccccc12`, the percent response is 31% (active).

On to `COc1cc(NC(=O)CSc2nnc3ccc(-c4ccncc4)nn23)cc(OC)c1`, for which the percent response was 0% (inactive).

`CCn1c(=N)n(CC(=O)c2cccc(OC)c2)c2ccccc21`: the percent response was -9% (inactive).

For `O=S(=O)(c1ccc(Cl)s1)N1CCC2(CC1)OCCO2`, the percent response was -1% (inactive).

In the case of `CN(C(=O)CN1C(=O)CCSc2ccc(S(=O)(=O)N3CCCC3)cc21)c1ccccc1`, the percent response is 1% (inactive).

As for `CC1COc2ccccc2N1C(=O)c1ccc(F)cc1` (centres undefined), the percent response was 1% (inactive).

As to `Cc1ccc([N+](=O)[O-])c(OCCCNCC(C)O)c1` (centres undefined), the percent response was 7% (inactive).

For the compound `Cc1ccc(C)c(S(=O)(=O)Nc2cccc(-n3cnnn3)c2)c1`, the percent response is -1% (inactive).

Consider `Cc1ccc(NC(=O)COc2ccc(-n3ccnc3)cc2)cc1Cl`, for which the percent response is 27% (active).

For `CN(C)CCCN(C(=O)COc1ccccc1)c1nc2c(Cl)cccc2s1`, the percent response is 87% (active).

As for `O=C(NCCN1CCOCC1)c1ccc(/C=C2\Sc3ccccc3N(Cc3ccc(F)cc3)C2=O)cc1`, the percent response was 19% (inactive).

On to `CC1CCN(CC(=O)Nc2nccs2)CC1`, for which the percent response is 3% (inactive).

As to `CCCN1CCN(C(=O)CCCNC(=O)c2ccc(Cl)cc2)CC1`, the percent response is -2% (inactive).

As for `Cc1c(C(=O)N2CCN(c3ccc(F)cc3)CC2)oc2c1C(=O)CCC2`, the percent response is 0% (inactive).

For `O=C(NCCCn1ccnc1)Nc1ccc(Cl)cc1Cl`, the percent response is -1% (inactive).

Consider `Cc1cccc(CCNC(=O)Cn2ncc3c([nH]c4ccc(C)cc43)c2=O)c1`, for which the percent response was -4% (inactive).

Take `Cc1nc(-c2ccccc2)sc1C1(C)CC(c2cccnc2)=NO1` (centres undefined): the percent response was -3% (inactive).

Turning to `COC(=O)c1ccc(CNC(=O)C2CCC(=O)N(Cc3cccc(F)c3)C2)cc1` (centres undefined), the percent response was 4% (inactive).

In the case of `COC(=O)Cn1c(=NC(=O)CSCC(=O)Nc2cc(C)on2)sc2ccccc21`, the percent response was 8% (inactive).

For the compound `CCc1ccc2nc(N(CCCN(C)C)C(=O)c3ccc4c(c3)OCCO4)sc2c1`, the percent response is 3% (inactive).

On to `COc1cc(C2/C(=C(\O)c3ccc4c(c3)CC(C)O4)C(=O)C(=O)N2c2nnc(C)s2)cc(OC)c1OC` (centres undefined), for which the percent response was 1% (inactive).

As for `C/C(=N\NC(=O)c1ccoc1C)c1ccccc1O`, the percent response was 3% (inactive).

For `CC1CCN(C(=O)CCc2nnc3ccc(NCc4ccco4)nn23)CC1`, the percent response was 0% (inactive).

For the compound `CCC(=O)c1ccc(OCC(=O)Nc2ccc3nc(C)sc3c2)cc1`, the percent response was -22% (inactive).

With `Cc1ccc2nc(-c3ccc(NC(=O)c4cccnc4)cc3)oc2c1`, the percent response was 0% (inactive).

For the compound `O=S(=O)(NC1CCCCC1N1CCC(O)CC1)c1ccc(Cl)cc1` (centres undefined), the percent response was 2% (inactive).

For the compound `O=c1c2c3c(sc2n(CCN2CCCC2)c(=O)n1Cc1ccccc1)CCCCC3`, the percent response was 1% (inactive).

Consider `CN1CCN(c2ccc(S(=O)(=O)N3CCCCC3)cc2NC(=O)Cc2ccccc2F)CC1`, for which the percent response is 0% (inactive).

As to `CCOc1ccccc1NC(=O)Cn1ncc2ccc([N+](=O)[O-])cc21`, the percent response is 3% (inactive).

For `COCCCNC(=O)/C(C#N)=C/c1c(N2CCCCCC2)nc2ccccn2c1=O`, the percent response is 5% (inactive).

Regarding `CCOC(=O)C1(CCOc2ccccc2)CCN(Cc2cc(OC)c(O)cc2Cl)CC1`, the percent response was 9% (inactive).

As to `C#CCOCCOCCOCCNc1nc(N2CCN(C(=O)[C@H](CCCCN)n3cc([C@@H](N)C(C)CC)nn3)CC2)nc(N2CCN(C(=O)[C@H](Cc3ccc(O)cc3)n3cc([C@@H](N)C(C)CC)nn3)CC2)n1` (some centres undefined), the percent response was 56% (active).

Turning to `N=C(N)SCc1cccc2ccccc12`, the percent response was 91% (active).

Regarding `Cc1ccc(NC(=O)COC(=O)C2C3CC4OC(=O)C2C4C3)cc1Cl` (centres undefined), the percent response is 5% (inactive).

For `Cc1ccc(NC(=S)N(CCN2CCCCC2)Cc2ccco2)cc1C`, the percent response was -3% (inactive).

As to `COc1ccc(NC(=O)C2=CC(c3ccc(OC)c(OC)c3)=NS(=O)(=O)N2C)cc1`, the percent response is -4% (inactive).

On to `CN(C)CCCNC(=O)c1cc(C(=O)Cc2ccc(Cl)cc2)c[nH]1`, for which the percent response is 27% (active).

On to `O=C(Nc1ccc(Cl)cn1)c1cnn2cccnc12`, for which the percent response was 26% (active).

As for `Cc1ccc(NC(=O)CSCC(=O)N2CCOCC2)cc1`, the percent response is 3% (inactive).

Take `Cc1cc(C)n(CC(O)COc2ccc(C(C)(C)C)cc2)n1` (centres undefined): the percent response is -1% (inactive).

For `CN1CCN(CCCNC(=O)c2ccc(/C=C3\Oc4ccccc4N(Cc4ccc(Cl)cc4)C3=O)cc2)CC1`, the percent response is 48% (active).

As to `O=C(NCCN1CCOCC1)[C@H](Cc1ccccc1)N1C(=O)c2ccccc2C1=O`, the percent response was 26% (active).

`C#CCOCCOCCOCCNc1nc(N2CCN(C(=O)[C@H](CCC(=O)O)n3cc(C(N)CO)nn3)CC2)nc(N2CCN(C(=O)[C@H](Cc3ccc(O)cc3)n3cc(C(N)[C@H](C)CC)nn3)CC2)n1` (some centres undefined): the percent response was 1% (inactive).

For `Cc1ccc2c(C)c(C(=O)N(C)Cc3ccncn3)oc2c1C`, the percent response is 0% (inactive).

Regarding `CN1C(=O)/C(=C/c2ccc(C(=O)NC3CCCC3)cc2)Oc2ccccc21`, the percent response is 2% (inactive).

For `Cc1c(CN2CCC(CO)(CCOc3ccccc3)CC2)[nH]c2ccc(Cl)cc12`, the percent response is 69% (active).

On to `Cc1ccc(C(NC(=O)N2CCCC2)C(Cl)(Cl)Cl)cc1F` (centres undefined), for which the percent response is -1% (inactive).

Consider `Cc1cccn2c(=O)c(/C=C3\SC(=S)N(CC(C)C)C3=O)c(NCCCOC(C)C)nc12`, for which the percent response is 97% (active).

Take `COc1cc(CNCc2ccc(OC)c3ccccc23)cc(OC)c1OC`: the percent response was 6% (inactive).

As to `Cc1cc(=O)[nH]c(SCc2cc(Cl)ccc2OC(F)F)n1`, the percent response was 1% (inactive).

`COCCCNC(=S)N1CCN(c2nc(-c3cccc(OC)c3)cs2)CC1`: the percent response is -4% (inactive).

In the case of `O=c1[nH]c(N2CCOCC2)nc2ccccc12`, the percent response was 5% (inactive).

As to `CN(C)CCCNC(=S)N1CCC(c2nc3ccccc3[nH]2)CC1`, the percent response was 4% (inactive).

Regarding `C#CCOCCOCCOCCNc1nc(N2CCN(C(=O)C([C@@H](C)CC)n3cc(C(N)COC(=O)C(F)(F)F)nn3)CC2)nc(N2CCN(C(=O)[C@H](Cc3ccc(O)cc3)n3cc(C(N)[C@H](C)CC)nn3)CC2)n1` (some centres undefined), the percent response is 9% (inactive).

As to `Cc1ccc(NC(=S)N(CCCN2CCC(C)CC2)Cc2ccco2)cc1`, the percent response is -2% (inactive).

With `COCCNC(=O)/C(C#N)=C/c1cccc(OCc2ccccc2)c1`, the percent response was 2% (inactive).

Regarding `C#CCOCCOCCOCCNc1nc(N2CCN(C(=O)[C@H](CCC(=O)O)n3cc(C(N)CO)nn3)CC2)nc(N2CCN(C(=O)[C@H](CCCCN)n3cc(C(N)CC(C)C)nn3)CC2)n1` (some centres undefined), the percent response was 2% (inactive).
